# Data from PubChem BioAssay (Tox21).
# Results filed as inconclusive are left out. Where a call stands in place of a potency, no number is given. Unmarked numbers belong to inactive results. Activity calls are given as the source filed them. Unless noted, calls come from the whole dose curve; as a rule, active = well fitted curve in the direction sought with a large enough effect in the repeat runs; inconclusive = weak or mixed curves; inactive = no such curve, though single readings can be large; an effect the other way counts as inactive or inconclusive.
# Legend:
# [1] = qHTS assay to identify aromatase inhibitors - cell viability counter screen (AID 743084);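 note: cells stimulated with testosterone during compound exposure; nearly all actives have a fitted effect of over 55% in size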
# [2] = target: Aryl hydrocarbon receptor (Homo sapiens) (UniProt P35869); experiment: qHTS assay to identify small molecule that activate the aryl hydrocarbon receptor (AhR) signaling pathway (AID 743085); note: nearly all actives have a fitted effect of over 15% in size; note: potency is the fitted concentration of half-maximal effect;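 for activation: HG2L7.5c1 human HepG2 liver cells with stably integrated DRE-driven firefly reporter; series mostly up to about 70 µM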
# Sequence of Aryl hydrocarbon receptor (Homo sapiens) (P35869 whole entry, looked up): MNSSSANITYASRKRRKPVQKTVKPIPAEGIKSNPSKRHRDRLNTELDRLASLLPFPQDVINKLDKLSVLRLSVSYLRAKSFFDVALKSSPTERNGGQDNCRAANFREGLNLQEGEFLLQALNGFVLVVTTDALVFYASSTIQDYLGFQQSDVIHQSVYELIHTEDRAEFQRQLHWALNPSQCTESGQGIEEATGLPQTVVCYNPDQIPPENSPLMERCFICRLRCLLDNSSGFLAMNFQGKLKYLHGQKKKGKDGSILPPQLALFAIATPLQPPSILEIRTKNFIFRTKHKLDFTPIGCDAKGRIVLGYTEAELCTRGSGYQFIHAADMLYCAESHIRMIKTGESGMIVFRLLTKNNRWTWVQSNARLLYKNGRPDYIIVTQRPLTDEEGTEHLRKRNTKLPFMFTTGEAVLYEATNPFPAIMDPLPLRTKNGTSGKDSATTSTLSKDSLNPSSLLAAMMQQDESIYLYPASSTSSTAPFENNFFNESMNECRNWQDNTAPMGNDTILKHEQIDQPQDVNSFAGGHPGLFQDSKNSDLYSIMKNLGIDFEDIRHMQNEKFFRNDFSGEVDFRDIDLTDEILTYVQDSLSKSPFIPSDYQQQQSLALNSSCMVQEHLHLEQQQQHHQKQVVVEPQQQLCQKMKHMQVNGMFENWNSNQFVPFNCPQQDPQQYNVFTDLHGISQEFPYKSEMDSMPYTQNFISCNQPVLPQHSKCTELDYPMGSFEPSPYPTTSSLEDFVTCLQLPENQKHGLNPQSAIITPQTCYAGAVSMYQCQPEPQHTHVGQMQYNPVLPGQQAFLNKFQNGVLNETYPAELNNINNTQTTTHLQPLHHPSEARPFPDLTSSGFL
# Procedure, shortened: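 AhR agonist activity is inferred from enhanced light output of a DRE-controlled firefly luciferase reporter in HepG2 cells, measured with ONE-Glo following 24 h treatment at 37C.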
# [3] = qHTS assay to identify small molecule that activate the aryl hydrocarbon receptor (AhR) signaling pathway - cell viability counter screen (AID 743086);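 note: HepG2 liver cells carrying the AhR DRE luciferase reporter; series mostly up to about 70 µM; nearly all actives have a fitted effect of over 45% in size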
# Procedure, shortened: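 HepG2-AhR-luc (HG2L7.5c1) cells, 4000/well, treated 24 h at 37 C with compound; viability measured as CellTiter-Fluor fluorescence after 30 min in the same wells as the luciferase read.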
# [4] = target: Peroxisome proliferator-activated receptor gamma (Homo sapiens) (UniProt P37231); experiment: qHTS assay to identify small molecule agonists of the peroxisome proliferator-activated receptor gamma (PPARg) signaling pathway (AID 743094; active = well fitted activation curve with a large enough effect in the signal ratio in the repeat runs, not every such curve was filed as active; the % refers to the signal ratio)
# Sequence of Peroxisome proliferator-activated receptor gamma (Homo sapiens) (P37231 whole entry, looked up): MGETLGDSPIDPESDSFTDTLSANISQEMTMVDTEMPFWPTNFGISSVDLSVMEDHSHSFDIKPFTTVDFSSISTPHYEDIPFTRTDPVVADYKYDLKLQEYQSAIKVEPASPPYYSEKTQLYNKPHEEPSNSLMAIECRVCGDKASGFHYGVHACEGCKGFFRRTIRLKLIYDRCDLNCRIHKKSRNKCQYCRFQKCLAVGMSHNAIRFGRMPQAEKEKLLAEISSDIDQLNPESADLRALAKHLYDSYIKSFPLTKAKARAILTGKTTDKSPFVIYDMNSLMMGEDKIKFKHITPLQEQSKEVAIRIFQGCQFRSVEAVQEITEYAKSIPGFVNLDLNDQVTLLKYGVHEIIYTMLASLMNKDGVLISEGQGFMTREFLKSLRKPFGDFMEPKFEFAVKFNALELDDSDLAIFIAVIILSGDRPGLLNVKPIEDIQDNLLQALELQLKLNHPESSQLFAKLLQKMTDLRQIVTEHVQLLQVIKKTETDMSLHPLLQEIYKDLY
# Procedure, shortened: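 HEK293H PPARg-bla cells, 5 h settle at 37C/5% CO2; compound (DMSO) 17 h, 37C; B/G FRET substrate 1 h RT; fluorescence intensity read-out. qHTS format.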
# [5] = qHTS assay to identify small molecule antagonists of the peroxisome proliferator-activated receptor gamma (PPARg) signaling pathway - cell viability counter screen (AID 743194); note: nearly all actives have a fitted effect of over 55% in size
# Procedure, shortened: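 Cytotoxicity counter screen in PPARg-bla HEK293H cells, same wells as reporter assay. Compounds plus 50 nM rosiglitazone (final) for 17 h at 37 C, then viability read by CellTiter-Glo luminescence.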
# [6] = qHTS assay for small molecule agonists of the antioxidant response element (ARE) signaling pathway (AID 743202; active = well fitted activation curve with a large enough effect in the signal ratio in the repeat runs, not every such curve was filed as active; the % refers to the signal ratio)
# Procedure, shortened: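 HepG2 ARE-bla cells; 16 h treatment at 37 C; FRET-based beta-lactamase fluorescence read after 2 h substrate incubation at room temperature.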
# [7] = qHTS assay for small molecule agonists of the antioxidant response element (ARE) signaling pathway - cell viability counter screen (AID 743203; calls by dose curve; note: nearly all actives have a fitted effect of over 55% in size)
# Procedure, shortened: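 Luminescence read-out (CellTiter-Glo, 30 min at room temperature) measured cell viability in the same wells as the ARE beta-lactamase reporter. HepG2 ARE-bla cells were treated with compounds for 16 hrs at 37C/5% CO2.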
# [8] = qHTS assay for small molecule activators of the heat shock response signaling pathway - cell viability counter screen (AID 743209); note: nearly all actives have a fitted effect of over 50% in size; note: potency is the fitted concentration of half-maximal effect
# Procedure, shortened: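 HSE-bla HeLa; 1500 cells/well; overnight 37 C, 5% CO2; compound 5 h 37 C; LiveBLAzer B/G substrate 2.5 h RT; CellTiter-Glo 30 min RT; luminescence.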
# [9] = qHTS assay for small molecule activators of the heat shock response signaling pathway (AID 743210; active = well fitted activation curve with a large enough effect in the signal ratio in the repeat runs, with a control signal flat, not every such curve was filed as active; the % refers to the signal ratio;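 note: HeLa cells with beta-lactamase reporter driven by heat shock elements; series mostly up to about 63 µM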)
# Procedure, shortened: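 Following overnight attachment, HSE-bla HeLa cells received test compounds for 5 h at 37 C; beta-lactamase activity was then detected via FRET substrate fluorescence.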
# [10] = target: Peroxisome proliferator-activated receptor gamma (Homo sapiens) (UniProt P37231); experiment: qHTS assay to identify small molecule antagonists of the peroxisome proliferator-activated receptor gamma (PPARg) signaling pathway (AID 743191; calls by dose curve; note: series mostly up to about 63 µM; nearly all actives have a fitted effect of over 30% in size)
# Procedure, shortened: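 GeneBLAzer PPARg UAS-bla HEK293H cells, 5 h post-plating, exposed to compounds 17 h at 37C. LiveBLAzer B/G FRET substrate added for 1 h at room temperature; beta-lactamase reporter read by fluorescence intensity.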
compound,measurement,setting,value
O=C[C@@H](O)[C@H](O)[C@H](O)CO,outcome,[1],inactive
same,Potency,[2],inactive
same,outcome,[3],inactive
same,outcome,[4],inactive
same,outcome,[5],inactive
same,Potency,[6],inactive
same,outcome,[7],inactive
same,Potency,[8],inactive
same,outcome,[9],inactive
N=C(N)N,outcome,[1],inactive
same,Potency,[2],inactive
same,outcome,[3],inactive
same,outcome,[4],inactive
same,outcome,[5],inactive
same,Potency,[6],inactive
same,outcome,[7],inactive
same,Potency,[8],inactive
same,outcome,[9],inactive
C/C(=N\O)c1ccc(OCC(=O)N2CCCCC2)cc1,outcome,[1],inactive
same,Potency,[2],5.96 µM (active)
same,outcome,[3],inactive
same,outcome,[4],inactive
same,outcome,[5],inactive
same,outcome,[7],inactive
same,Potency,[8],inactive
same,outcome,[9],inactive
O=C(c1ccccc1)c1cccc(O)c1,outcome,[1],inactive
same,Potency,[2],inactive
same,outcome,[3],inactive
same,outcome,[4],inactive
same,outcome,[7],inactive
same,Potency,[8],inactive
N[C@H]1C(O)O[C@H](CO)[C@@H](O)[C@@H]1O (stereo partly specified),outcome,[1],inactive
same,Potency,[2],inactive
same,outcome,[3],inactive
same,outcome,[4],inactive
same,outcome,[5],inactive
same,outcome,[7],inactive
same,Potency,[8],inactive
CC(C)(O)CCCC1=CCC(C=O)CC1 (stereo unspecified),outcome,[1],inactive
same,Potency,[2],inactive
same,outcome,[3],inactive
same,outcome,[4],inactive
same,outcome,[5],inactive
same,outcome,[7],inactive
same,Potency,[8],inactive
same,outcome,[9],inactive
CCC(C)SSC(C)CC (stereo unspecified),outcome,[1],inactive
same,Potency,[2],inactive
same,outcome,[3],inactive
same,outcome,[4],inactive
same,outcome,[5],inactive
same,outcome,[7],inactive
same,Potency,[8],inactive
same,outcome,[9],inactive
Nc1nc(Cl)cc(Cl)n1,outcome,[1],inactive
same,outcome,[3],inactive
same,outcome,[4],inactive
same,outcome,[5],inactive
same,outcome,[7],inactive
same,Potency,[8],55 µM (active)
C[C@@H]1NC(=O)[C@@H](N)CNC(=O)[C@H](C2CCNC(N)=N2)NC(=O)/C(=C/NC(N)=O)NC(=O)[C@H](CNC(=O)C[C@@H](N)CCCN)NC1=O (stereo partly specified),outcome,[1],inactive
same,outcome,[3],inactive
same,outcome,[4],inactive
same,"ratio activity, negative = inhibition",[10],0.698% [at 0.55 µM]
same,"activity change, negative = cytotoxicity",[5],14.8% [at 0.55 µM]
same,activation,[6],11.7% [at 0.756 µM]
same,"viability change, negative = cytotoxic",[7],6.23% [at 0.756 µM]
same,"activity change, negative = cytotoxicity",[8],-24.2% [at 0.55 µM]
same,activation,[9],-0.65% [at 0.55 µM]
C[C@]12C=CC(=O)C=C1[C@@H](F)C[C@@H]1[C@@H]2[C@@H](O)C[C@@]2(C)[C@H]1CC[C@]2(O)C(=O)CO,outcome,[1],inactive
same,outcome,[3],inactive
same,outcome,[4],inactive
same,outcome,[10],inactive
same,Potency,[6],inactive
same,outcome,[7],inactive
same,Potency,[8],inactive
same,outcome,[9],inactive
CCCCCCCCCCCBr,outcome,[1],inactive
same,outcome,[3],inactive
same,outcome,[4],inactive
same,outcome,[5],inactive
same,Potency,[6],inactive
same,Potency,[8],inactive
same,outcome,[9],inactive
CCCCCCCOC(C)=O,outcome,[1],inactive
same,outcome,[3],inactive
same,outcome,[4],inactive
same,outcome,[10],inactive
same,outcome,[5],inactive
same,Potency,[6],inactive
same,outcome,[7],inactive
same,Potency,[8],inactive
same,outcome,[9],inactive
CNCCc1ccccn1,outcome,[1],inactive
same,Potency,[2],inactive
same,outcome,[3],inactive
same,outcome,[5],inactive
same,Potency,[6],inactive
same,outcome,[7],inactive
same,Potency,[8],inactive
same,outcome,[9],inactive
Cc1ccc2ccccc2n1,outcome,[1],inactive
same,Potency,[2],inactive
same,outcome,[3],inactive
same,outcome,[10],inactive
same,outcome,[5],inactive
same,Potency,[6],inactive
same,outcome,[7],inactive
same,Potency,[8],inactive
CCCCN1C(=O)c2ccccc2C1=O,outcome,[1],inactive
same,Potency,[2],inactive
same,outcome,[3],inactive
same,outcome,[5],inactive
same,Potency,[6],inactive
same,outcome,[7],inactive
same,Potency,[8],inactive
same,outcome,[9],inactive
CC(C)(O)c1ccc(C(C)(C)O)cc1,outcome,[1],inactive
same,outcome,[3],inactive
same,outcome,[4],inactive
same,outcome,[10],inactive
same,Potency,[6],inactive
same,outcome,[7],inactive
same,outcome,[9],inactive
CC(C)C[P+](C)(CC(C)C)CC(C)C,outcome,[1],inactive
same,outcome,[3],inactive
same,outcome,[4],inactive
same,outcome,[5],inactive
same,Potency,[6],inactive
same,outcome,[7],inactive
same,Potency,[8],inactive
c1cc2ccc3ccc4ccc5cccc6c(c1)c2c3c4c56,"activity change, negative = cytotoxicity",[1],7.94% [at 3.79 µM]
same,activation,[2],0.485% [at 3.79 µM]
same,"viability change, negative = cytotoxic",[3],13.2% [at 3.79 µM]
same,"activity change, negative = cytotoxicity",[5],27.2% [at 2.7 µM]
same,"viability change, negative = cytotoxic",[7],6.8% [at 3.74 µM]
same,"activity change, negative = cytotoxicity",[8],1.58% [at 2.7 µM]
CCOc1ccccc1OCCN[C@H](C)Cc1ccc(OC)c(S(N)(=O)=O)c1,outcome,[1],inactive
same,Potency,[2],inactive
same,outcome,[3],inactive
same,outcome,[5],inactive
same,Potency,[6],inactive
same,outcome,[7],inactive
same,Potency,[8],inactive
same,outcome,[9],inactive
COc1ccc2cc(CCC(C)=O)ccc2c1,outcome,[1],inactive
same,Potency,[2],3.2 µM (active)
same,outcome,[3],inactive
same,outcome,[10],inactive
same,outcome,[5],inactive
same,outcome,[7],inactive
same,Potency,[8],inactive
same,outcome,[9],inactive
CCCCCCCC(=O)N(C)C,outcome,[1],inactive
same,outcome,[3],inactive
same,outcome,[4],inactive
same,outcome,[10],inactive
same,outcome,[5],inactive
same,Potency,[6],inactive
same,outcome,[7],inactive
same,Potency,[8],inactive
C[n+]1ccccc1/C=N/O,outcome,[1],inactive
same,outcome,[3],inactive
same,outcome,[4],inactive
same,outcome,[10],inactive
same,outcome,[5],inactive
same,Potency,[6],inactive
same,outcome,[7],inactive
same,Potency,[8],inactive
same,outcome,[9],inactive
CN(C)CCC[C@@]1(c2ccc(F)cc2)OCc2cc(C#N)ccc21,outcome,[1],inactive
same,outcome,[3],inactive
same,outcome,[4],inactive
same,outcome,[5],inactive
same,Potency,[8],inactive
Clc1cc(Cl)c(Cl)c(Cl)c1Cl,outcome,[1],inactive
same,Potency,[2],inactive
same,outcome,[3],inactive
same,outcome,[5],inactive
same,Potency,[6],inactive
same,outcome,[7],inactive
same,Potency,[8],inactive
NNC(=O)OCc1ccccc1,outcome,[1],inactive
same,outcome,[3],inactive
same,outcome,[4],inactive
same,outcome,[5],inactive
same,Potency,[8],inactive
same,outcome,[9],inactive
CCCC(=O)OC,outcome,[1],inactive
same,outcome,[3],inactive
same,outcome,[4],inactive
same,outcome,[10],inactive
same,outcome,[5],inactive
same,Potency,[6],inactive
same,outcome,[7],inactive
same,Potency,[8],inactive
same,outcome,[9],inactive
O=S(=O)(O)c1cc(I)c(O)c2ncccc12,outcome,[1],inactive
same,outcome,[3],inactive
same,outcome,[4],inactive
same,outcome,[10],inactive
same,outcome,[5],inactive
same,outcome,[7],inactive
same,Potency,[8],inactive
same,outcome,[9],inactive
